In PubChem BioAssay (NCI):
Compounds without any hit were thinned out: in the full panel of roughly 83,000, 20% have a hit.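 96-well plates, one dose, 48 hours. Percent growth reported; active if below 10.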 Calls of active or inactive are those of the source.

Experiments:
Assay in all cases: NCI-60 one-dose screen, 48 h (100 = growth as untreated, 0 = no growth, -100 = all killed)
Conditions in all cases: 10 µM unless noted
NCI-H23 lung = system: NCI-H23 lung
NCI-H226 lung = system: NCI-H226 lung
NCI-H322M lung = system: NCI-H322M lung
HOP-62 NSCLC = system: HOP-62 NSCLC
NCI-H460 lung = system: NCI-H460 lung
HOP-92 NSCLC = system: HOP-92 NSCLC
NCI-H522 lung = system: NCI-H522 lung
A549/ATCC NSCLC = system: A549/ATCC NSCLC
786-0 renal = system: 786-0 renal
COLO 205 colon = system: COLO 205 colon

Measured: growth

COc1cc(C2CC(c3ccc(Nc4ccnc5cc(Cl)ccc45)cc3)=NN2c2ccccc2)cc(OC)c1OC (stereo not given)
inactive: NCI-H23 lung 84.4% | NCI-H226 lung 83.6% | NCI-H322M lung 91.2% | HOP-62 NSCLC 72.8% | NCI-H460 lung 68.9% | HOP-92 NSCLC 52.5% | NCI-H522 lung 53% | A549/ATCC NSCLC 64.6% | 786-0 renal 76.1% | COLO 205 colon 74.1%

Cc1ccccc1N1C(c2ccccc2)=NNC12C=CC(=O)c1c(O)cccc12 (stereo not given)
inactive: NCI-H23 lung 31.4% | NCI-H226 lung 87.8% | NCI-H322M lung 99.1% | HOP-62 NSCLC 31.1% | NCI-H460 lung 89.6% | HOP-92 NSCLC 137% | NCI-H522 lung 54.6% | A549/ATCC NSCLC 68.1% | COLO 205 colon 95.7%

O=C(OCc1ccc2c(Cl)cc(Cl)c(O)c2n1)c1cc2ccccc2[nH]1
active: NCI-H23 lung -54.4% | NCI-H226 lung -73.7% | NCI-H322M lung 8.26% | HOP-62 NSCLC -35.1% | NCI-H460 lung -75% | HOP-92 NSCLC -77.3% | NCI-H522 lung -73.8% | A549/ATCC NSCLC -54.2% | 786-0 renal -78.6% | COLO 205 colon -87.1%

CC(CN1CCN(C)CC1)CN1c2ccccc2Sc2ccc(C(F)(F)F)cc21 (stereo not given)
active: NCI-H460 lung 0.601% | COLO 205 colon -68%
inactive: NCI-H23 lung 74.3% | NCI-H226 lung 81.8% | NCI-H322M lung 80% | HOP-62 NSCLC 85.6% | HOP-92 NSCLC 39.7% | NCI-H522 lung 43.8% | A549/ATCC NSCLC 41.2% | 786-0 renal 52.2%

C=C1NC(=O)C(C(C)CC)NC(=O)C2CSCC(NC(=O)CCC(=O)O)C(=O)NC(Cc3ccccc3)C(=O)NC(C)C(=O)NC(CC(C)CC)C(=O)NC(C(=O)NC(Cc3ccccc3)C(=O)N3CCCC3C(=O)N2)C(C)OC(=O)C(CO)NC(=O)C(C(O)COC)N(C)C(=O)C(C(C)C)NC(=O)C(CC(C)CC)NC1=O (stereo not given)
inactive: NCI-H23 lung 38.6% [6 µM] | NCI-H226 lung 56.8% [6 µM] | NCI-H322M lung 39.8% [6 µM] | HOP-62 NSCLC 17.3% [6 µM] | HOP-92 NSCLC 42% [6 µM] | A549/ATCC NSCLC 10.9% [6 µM]
active: NCI-H460 lung -4.11% [6 µM] | NCI-H522 lung -19.3% [6 µM] | COLO 205 colon -44.7% [6 µM]

CC(=O)c1c(O)c(C)c(O)c2c1OC1=CC(=O)/C(=C(/C)N)C(=O)C12C (stereo not given)
inactive: NCI-H23 lung 89.8% | NCI-H226 lung 73.8% | NCI-H322M lung 97.3% | HOP-62 NSCLC 94.9% | NCI-H460 lung 98.2% | HOP-92 NSCLC 99.7% | NCI-H522 lung 77.6% | A549/ATCC NSCLC 83% | 786-0 renal 98.3% | COLO 205 colon 95.8%

CCOc1cccc(/C=N/NC(=O)c2ccc(Nc3ccnc(C(F)(F)F)c3)cc2)c1O
active: NCI-H226 lung -16.7% | HOP-62 NSCLC -9.17% | NCI-H460 lung -3.48% | NCI-H522 lung 2.45% | 786-0 renal 3.12% | COLO 205 colon -9.24%
inactive: NCI-H23 lung 28.2% | NCI-H322M lung 22.3% | HOP-92 NSCLC 18.2% | A549/ATCC NSCLC 17.8%

CCNS(=O)(=O)c1ccc(C)cc1
inactive: NCI-H23 lung 100% | NCI-H226 lung 103% | NCI-H322M lung 102% | HOP-62 NSCLC 100% | NCI-H460 lung 101% | HOP-92 NSCLC 69.7% | NCI-H522 lung 114% | A549/ATCC NSCLC 95.8% | 786-0 renal 110% | COLO 205 colon 113%

CC1=NOCC(=O)N1
inactive: NCI-H23 lung 106% | NCI-H226 lung 102% | NCI-H322M lung 111% | HOP-62 NSCLC 105% | NCI-H460 lung 107% | HOP-92 NSCLC 96% | NCI-H522 lung 92.8% | A549/ATCC NSCLC 89.7% | 786-0 renal 101% | COLO 205 colon 108%

COC(=O)c1cc2oc(/C=N/NC(=O)c3cc4oc(-c5cccc(C(F)(F)F)c5)cc4[nH]3)cc2n1Cc1ccccc1
active: HOP-62 NSCLC -2.75%
inactive: NCI-H23 lung 93.1% | NCI-H226 lung 109% | NCI-H322M lung 88% | NCI-H460 lung 107% | HOP-92 NSCLC 78.1% | NCI-H522 lung 97.4% | A549/ATCC NSCLC 20.6% | COLO 205 colon 118%

C=CCOc1c(Br)cc(Br)cc1Br
inactive: NCI-H23 lung 53.1% | NCI-H226 lung 81.5% | NCI-H322M lung 45% | HOP-62 NSCLC 58.6% | NCI-H460 lung 38.5% | HOP-92 NSCLC 90.6% | NCI-H522 lung 27.6% | A549/ATCC NSCLC 59.7% | 786-0 renal 102% | COLO 205 colon 103%

COc1ccc2[nH]cc(C(c3ccc(Cl)cc3)N3CCCC3)c2c1 (stereo not given)
inactive: NCI-H23 lung 93.2% | NCI-H226 lung 98.2% | NCI-H322M lung 94.3% | HOP-62 NSCLC 97.6% | NCI-H460 lung 101% | HOP-92 NSCLC 79.2% | NCI-H522 lung 82.1% | A549/ATCC NSCLC 98.8% | 786-0 renal 102% | COLO 205 colon 114%

[Ag].[Ag].[NH-]S(=O)(=O)c1ccc(N=Nc2cc(N=Nc3ccc(S([NH-])(=O)=O)cc3)c3c(NC(=O)C(Cl)Cl)cccc3c2OC(=O)C(Cl)Cl)cc1.[c-]1nccs1.[c-]1nccs1
active: NCI-H522 lung -86.4% | COLO 205 colon 6.93%
inactive: NCI-H23 lung 93.8% | NCI-H226 lung 90.8% | NCI-H322M lung 97.2% | HOP-62 NSCLC 78.9% | NCI-H460 lung 56.7% | HOP-92 NSCLC 60.7% | A549/ATCC NSCLC 83.5% | 786-0 renal 106%

O=C1OC(c2ccc(-c3ccccc3)cc2)=C/C1=C/c1c(Cl)cccc1Cl
inactive: NCI-H23 lung 94.7% | NCI-H226 lung 84.1% | NCI-H322M lung 85.7% | HOP-62 NSCLC 76% | NCI-H460 lung 99.4% | HOP-92 NSCLC 59% | NCI-H522 lung 89.3% | A549/ATCC NSCLC 11% | COLO 205 colon 103%

CCC1CCc2nc3sc(C(=O)Nc4cccc(F)c4)c(N)c3cc2C1 (stereo not given)
inactive: NCI-H23 lung 91.7% | NCI-H226 lung 85.2% | NCI-H322M lung 87.8% | HOP-62 NSCLC 74.1% | NCI-H460 lung 74.5% | HOP-92 NSCLC 61.4% | NCI-H522 lung 70.1% | A549/ATCC NSCLC 66.3% | 786-0 renal 83.1% | COLO 205 colon 67.8%

O=[N+]([O-])c1cccc([I+]c2ccccc2)c1
inactive: NCI-H23 lung 49.8% | NCI-H226 lung 59% | NCI-H322M lung 76.6% | NCI-H460 lung 18.2% | HOP-92 NSCLC 93.6% | NCI-H522 lung 50.3% | A549/ATCC NSCLC 47.7% | 786-0 renal 70.8% | COLO 205 colon 40.1%
active: HOP-62 NSCLC -26.8%

Cc1cc(C)c2c(NC(=O)Nc3ccc(Cl)c(Cl)c3)n[nH]c2n1
inactive: NCI-H23 lung 101% | NCI-H226 lung 108% | NCI-H322M lung 91.3% | HOP-62 NSCLC 105% | NCI-H460 lung 106% | HOP-92 NSCLC 117% | NCI-H522 lung 92.6% | A549/ATCC NSCLC 101% | COLO 205 colon 106%

CCOC(CN1CCN(CC(C)C(=O)c2ccccc2)CC1)c1ccccc1 (stereo not given)
inactive: NCI-H23 lung 112% | NCI-H226 lung 91.2% | NCI-H322M lung 95.5% | HOP-62 NSCLC 104% | NCI-H460 lung 99.7% | HOP-92 NSCLC 97.5% | NCI-H522 lung 73.9% | A549/ATCC NSCLC 96.5% | 786-0 renal 106% | COLO 205 colon 107%

C#CC[C@@H]1C[C@]2(C)[C@H]3CC=C4[C@H]5[C@@H](C)[C@H](C)CC[C@]5(C(=O)NCCCCN)CC[C@@]4(C)[C@]3(C)CC[C@H]2C(C)(C)[C@H]1OC(C)=O
active: NCI-H460 lung 1.45% | COLO 205 colon 6.68%
inactive: NCI-H23 lung 94.8% | NCI-H226 lung 87.1% | NCI-H322M lung 92.4% | HOP-62 NSCLC 89.2% | HOP-92 NSCLC 44.1% | NCI-H522 lung 81.7% | A549/ATCC NSCLC 72.6% | 786-0 renal 79.9%
